An excerpt weighted towards active compounds, which were near 1.1% of everything screened.
S1P2 blocker = S1P2 (human) receptor antagonism; AID 736; inhibition, % at 5 µM; 0.21% of 97,000 active; cell-based S1P2 antagonist assay, inhibition at 5 uM; O95136; in the data active = inhibition above about 45%;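 also: CRE beta-lactamase reporter cells expressing human S1P2 stimulated with S1P; 0% = agonist at EC80 alone and 100% = agonist plus reference antagonist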
GALR2 ag = agonists of human galanin receptor 2 (GALR2); activation, % (test concentration not listed); 0.48% of 140,000 active; GALR2-expressing cells, agonist activation read-out; in the data active = activation above about 5%, passing the limit was not always enough;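 also: 0% = vehicle buffer wells and 100% = reference agonist at full effect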
Target sequence (O43603 whole entry, looked up): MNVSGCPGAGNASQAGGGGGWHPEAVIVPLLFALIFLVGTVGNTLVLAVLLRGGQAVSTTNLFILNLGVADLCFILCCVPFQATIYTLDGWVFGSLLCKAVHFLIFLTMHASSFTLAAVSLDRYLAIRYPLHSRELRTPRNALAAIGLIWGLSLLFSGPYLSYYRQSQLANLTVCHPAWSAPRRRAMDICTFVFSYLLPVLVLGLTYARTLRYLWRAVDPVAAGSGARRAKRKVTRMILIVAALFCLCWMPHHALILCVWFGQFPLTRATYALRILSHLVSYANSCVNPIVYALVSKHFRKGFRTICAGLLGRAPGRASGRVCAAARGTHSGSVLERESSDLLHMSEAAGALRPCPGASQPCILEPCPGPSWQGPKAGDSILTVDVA
S1P2 agonist = agonists of human S1P2 receptor. O95136. S1P2-expressing cell line, agonist reporter read-out. activation, % at 4.5 µM. 0.46% of 97,000 active. AID 729; in the data active = activation above about 16%;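 also: 0% = vehicle low control and 100% = maximal reference agonist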
GALR2 antag = GALR2 (human) receptor antagonism | O43603 | GALR2-expressing cells, antagonist mode | inhibition, % at 4 µM | 0.39% of 140,000 active | AID 828;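 also: cells stimulated with galanin 1-16 at roughly its EC80; 0% = agonist challenge control and 100% = basal control without agonist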
GALR2 blk conf = GALR2 (human) antagonism confirmed; shares compounds with GALR2 antag; GALR2-expressing cells, antagonist mode, inhibition; inhibition, % at 4 µM; 60% of 480 active;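 also: cells stimulated with galanin at about its EC80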
BLA inhib ctr = inhibits beta-lactamase reporter in GALR2 antagonist counterscreen. 36% of 480 active. shares compounds with GALR2 antag. inhibition, % at 4.2 µM. CHO NFAT-BLA reporter, beta-lactamase FRET, thapsigargin-stimulated;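 active = inhibition above the mean inhibition across tested compounds plus 3 SD, cut at about 27% in these data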;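 also: 0% = 500 nM thapsigargin stimulated wells and 100% = unstimulated BSA only wells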
Active calls of the source: *; x = no result given. Rule as the data show it, unless noted: active = inhibition above about 27%; inactive = the rest.

SMILES	S1P2 blocker	GALR2 ag	S1P2 agonist	GALR2 antag	GALR2 blk conf	BLA inhib ctr
CCN1CCc2c(sc(NC(=O)Nc3ccc(Cl)c(Cl)c3)c2C(N)=O)C1	x	-1	x	27*	25	21
CCOC(=O)N1CCC(N2C(=O)c3ccc(C(=O)Nc4ccc(F)cc4F)cc3C2=O)CC1	x	-1	x	28*	-2	0
O=c1c(Cl)c(Cl)cnn1-c1ccccc1	x	-3	x	88*	92*	78*
CCOc1cc(-c2c(C#N)c(N)nc3c2CCc2ccccc2-3)ccc1O	x	0	x	13	x	x
COc1ccc(O)c(/C=N/NC(=S)Nc2cccc(S(=O)(=O)N(C)C)c2)c1	x	-1	x	35*	21	13
Oc1sc(C=Nc2ccc(F)cc2)c2ccccc12	27	-2	-7	39*	27*	14
CC(=O)c1ccc(Nc2c3c(c(C#N)c4nc5ccccc5n24)CCC3)cc1	x	1	x	-3	x	x
Cn1nc(-c2ccc(Cl)cc2)nc2c(=O)n(C)c(=O)nc1-2	99*	4	-3	94*	100*	95*
Cc1ccc(NC(=O)/C=C/c2ccc([N+](=O)[O-])s2)c(C)c1	x	1	x	33*	54*	55*
CS(=O)(=O)NCCOc1ccc(S(=O)(=O)N2CCCc3ccccc32)cc1	-23	-2	-3	1	x	x
O=C(CSc1ncc(-c2ccccc2)n1CC1CCCO1)N1CCCCC1 (stereo unspecified)	x	0	x	-2	x	x
Cc1ccc(-c2ccc(CCC(=O)O)n2Cc2ccco2)cc1	-18	0	-4	7	x	x
COc1cccc(N2C(=O)C3CCCN3C2c2ccc(Cl)cc2)c1 (stereo unspecified)	16	-1	-4	4	x	x
O=C(NC(=S)N1CCCCC1)C12CC3CC(CC(C3)C1)C2	-5	-1	-3	-4	x	x
Cc1ccc(S(=O)(=O)Nc2ccc(-c3nnc(SCC#N)n3C)cc2)cc1	-7	-3	-2	7	x	x
Oc1ccc(Nc2nc3ccccc3nc2Nc2ccc(O)cc2)cc1	21	0	-1	32*	34*	33*
Cc1ccc(CN2C(=O)CCC2C(=O)NC(C)C)cc1 (stereo unspecified)	12	-2	-6	11	x	x
O=C(Nc1ccc(S(=O)(=O)N2CCCC2)cc1)c1ccc(CN2CCc3ccccc3C2)cc1	x	-1	x	7	x	x
COc1ccc(-c2[nH]c(-c3ccc(SC)cc3)nc2SCC(=O)Nc2nccs2)cc1	x	0	x	4	x	x
O=C(OCn1ncc(Cl)c(Cl)c1=O)c1ccc(F)cc1	80*	-3	-2	91*	93*	86*
COC(=O)/C(=C1/Oc2cc(C)oc(=O)c2S1)C(F)(F)F	x	-2	x	61*	66*	51*
CCN1C(=O)C2(C(C#N)=C(N)Oc3n[nH]c(-c4ccc(Cl)cc4)c32)c2ccccc21 (stereo unspecified)	-5	0	-2	1	x	x
CCOC(=O)c1ccccc1N/C=C/C(=O)c1cccs1	x	-1	x	27*	27*	11
NC(=O)c1c(-c2ccc(Cl)cc2Cl)csc1NC(=O)Cc1ccccc1	x	0	x	34*	31*	17
CC(NC(=O)CSC1=NCCS1)c1ccccc1 (stereo unspecified)	x	0	x	12	x	x
SMILES	S1P2 blocker	GALR2 ag	S1P2 agonist	GALR2 antag	GALR2 blk conf	BLA inhib ctr
O=C(CSc1nccn1-c1ncc(C(F)(F)F)cc1Cl)c1ccc(Cl)cc1	21	-2	-4	-3	x	x
O=C(Cc1ccccc1)Nc1scc(-c2ccccc2)c1C(=O)N1CCOCC1	15	-4	-10	2	x	x
COc1cc(C2NC(=S)NC(O)(C(F)(F)F)C2C(=O)c2cccs2)cc(OC)c1O (stereo unspecified)	x	1	x	10	x	x
CCCCOc1ncnc2c1[nH]c1ccc(F)cc12	63*	-3	1	37*	35*	-4
Clc1ccc2nc(N3CCNCC3)nc(-c3ccccc3)c2c1	2	24*	59*	35*	30*	50*
Cc1sc2ncnc(NCc3cccs3)c2c1C	37	-2	-1	28*	24	14
Cc1ccc(N=C2NC(=O)/C(=C/c3cn(C)c4ccccc34)S2)cc1C	x	-2	x	9	x	x
COc1ccc(-c2cnc3c(c2)CCC3(C#N)C#N)cc1	x	1	x	31*	17	19
Clc1ccc(OCCN2CCN(c3ncnc4sccc34)CC2)cc1	x	0	x	40*	49*	14
COc1cc(CCN2C(=O)c3cccc4cccc(c34)C2=O)c(S(=O)(=O)N2CCC(C)CC2)cc1OC	x	1	x	-10	x	x
C=CCNC(=O)c1onc(CSc2cccc(OC)c2)c1C(=O)O	-14	-5	-6	12	x	x
CCC(C(=O)OCC(=O)Nc1c(Cl)cccc1Cl)c1ccccc1 (stereo unspecified)	x	-2	x	1	x	x
CC1CCCC(NC(=O)CCn2c(=O)oc3ccccc32)C1C (stereo unspecified)	18	-1	-4	-5	x	x
CCCNC(=O)c1ccc2c(c1)ncn2-c1ccccc1OC	x	-1	x	28*	14	5
O=C(Nc1cccc(F)c1)c1sc(Cl)nc1-c1ccccc1	x	-2	x	27*	14	11
CC1CCN(c2ccc(N3C(=O)C4CCCCC4C3=O)cc2[N+](=O)[O-])CC1 (stereo unspecified)	x	0	x	24	x	x
Cc1ccc(S(=O)(=O)/N=C2/C=C(Sc3ncn[nH]3)C(=O)c3ccccc32)c(C)c1	x	-1	x	27*	16	27
CCCCCCCCCCCCCCCC[n+]1cccc2ccccc21	x	-2	x	11	x	x
Cc1ccc(/C(C#N)=C\c2ccc(N3CCOCC3)o2)cc1	51*	-2	-7	44*	15	22
Cc1ccc(CN2CCN(/N=C/c3cccs3)CC2)cc1	x	-2	x	-6	x	x
CCn1c(N)c(C(=O)NCC2CCCO2)sc1=S (stereo unspecified)	1	-3	-3	10	x	x
CCCCn1c(=NC(=O)c2cccnc2)c(C#N)cc2c(=O)n3cccc(C)c3nc21	-27	3	2	-18	x	x
Cc1ccc(-n2c(Cl)c(Cl)nc(Cl)c2=O)cc1	x	2	x	81*	92*	99*
Cc1ccc(C)c(NC(=S)NC(NC(=O)N(C)C)C(Cl)(Cl)Cl)c1 (stereo unspecified)	10	-3	-6	7	x	x
CCOC(=O)c1cc([N+](=O)[O-])c([N+](=O)[O-])cc1NC(C)=O	x	-1	x	41*	48*	7
CCn1c(C)cc(/C=C2\NC(=O)N(CC(=O)Nc3cccc(C)c3)C2=O)c1C	-22	-2	-3	-13	x	x
N#C/C(=C\c1cccs1)c1nc2ccccc2[nH]1	x	-1	x	32*	30*	8
CCCCN(C)CC(O)Cn1cc(/C=C/C(=O)c2cccs2)c2ccccc21 (stereo unspecified)	x	1	x	50*	29*	43*
Cc1cc(S(=O)(=O)N(Cc2ccc3c(c2)OCO3)CC2CCCO2)ccc1-n1cnnn1 (stereo unspecified)	12	-2	-2	3	x	x

High-throughput results deposited in PubChem BioAssay by The Scripps Research Institute Molecular Screening Center.
